# Where “and” joins values, the source holds several entries; their conditions need not be identical. Equal entries are not always repeated. Whole data set: some 2,900 compounds, median “IRF Lucia reporter activity, fold change vs agonist alone” near 0.9, cut for the highest 2% near 2.8. Only a selection was taken, and the highest values are over-represented in it overall.
# How the values were obtained:
# RAW-Dual [1] = test: IRF Lucia reporter activity, fold change vs agonist alone; higher = enhanced IRF activity; details: cytotoxicity flag (confluency mask): not cytotoxic, agonist: MPLA (TLR4) […]
# Summary of the method: (§1)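 Cytotoxic wells were those whose IncuCyte confluency was below 70% of agonist controls in both mask sets. The cells were RAW-Dual macrophages at 50,000 cells/well in DMEM on 384-well plates, dosed with 50 nL of library stock by pin tool, stimulated with a PRR agonist 1 h later, and kept at 37 °C, 5% CO2 for 20 hours. IRF and NF-κB reporter activity, as fold change over agonist-alone wells, came from supernatant read by QuantiLuc luminescence and QuantiBlue absorbance, respectively.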
# RAW-Dual [2] = test: IRF Lucia reporter activity, fold change vs agonist alone; cytotoxicity flag (confluency mask): not cytotoxic; higher = enhanced IRF activity
# Summary of the method: as §1
# RAW-Dual [3] = test: IRF Lucia reporter activity, fold change vs agonist alone; cytotoxicity flag (confluency mask): cytotoxic (confluency <70% of control); higher = enhanced IRF activity
# Summary of the method: as §1
# [4] = library stock concentration (final ~1000-fold dilution): 10 mM
# [5] = agonist: 3'3'-cGAMP (STING) 10 ug/mL
smiles,measurement,setting,value
CCCc1nc(C)c2c(=O)[nH]c(-c3cc(S(=O)(=O)N4CCN(CC)CC4)ccc3OCC)nn12.Cl.O.O.O,IRF Lucia reporter activity,RAW-Dual [1]; [4],0.917
CCCc1nc(C)c2c(=O)[nH]c(-c3cc(S(=O)(=O)N4CCN(CC)CC4)ccc3OCC)nn12.Cl.O.O.O (library stock concentration (final ~1000-fold dilution): 10 mM),IRF Lucia reporter activity,RAW-Dual [2]; [5],0.839
same,IRF Lucia reporter activity,RAW-Dual [2]; agonist: LPS (TLR4) 0.1 ug/mL,0.967
O=C(NCCN1CCOCC1)Nc1nc2ccc(Sc3nnc4ccc(-c5ccc(F)cc5)nn34)cc2s1 (library stock concentration (final ~1000-fold dilution): 10 mM),IRF Lucia reporter activity,RAW-Dual [2]; [5],1.09
same,IRF Lucia reporter activity,RAW-Dual [2]; agonist: LPS (TLR4) 0.1 ug/mL,1.23
O=C(NCCN1CCOCC1)Nc1nc2ccc(Sc3nnc4ccc(-c5ccc(F)cc5)nn34)cc2s1,IRF Lucia reporter activity,RAW-Dual [1]; [4],0.994
CC1=C(CSC(=S)N2CCCCC2)C(=O)c2ccccc2C1=O (library stock concentration (final ~1000-fold dilution): 10 mM),IRF Lucia reporter activity,RAW-Dual [3]; [5],0.553
same,IRF Lucia reporter activity,RAW-Dual [3]; agonist: LPS (TLR4) 0.1 ug/mL,0.0143
COc1cc2c(cc1OC(C)C)C(c1ccc(Cl)cc1)N(c1ccc(N(C)CC3CCC(N4CCN(C)C(=O)C4)CC3)cc1)C(=O)C2 (stereo unspecified) (library stock concentration (final ~1000-fold dilution): 10 mM),IRF Lucia reporter activity,RAW-Dual [2]; [5],0.135
same,IRF Lucia reporter activity,RAW-Dual [2]; agonist: LPS (TLR4) 0.1 ug/mL,1.35
CC(N)C1CCC(C(=O)Nc2ccncc2)CC1.Cl.Cl (stereo unspecified) (library stock concentration (final ~1000-fold dilution): 10 mM),IRF Lucia reporter activity,RAW-Dual [2]; [5],0.926
same,IRF Lucia reporter activity,RAW-Dual [2]; agonist: LPS (TLR4) 0.1 ug/mL,0.81
CC(N)C1CCC(C(=O)Nc2ccncc2)CC1.Cl.Cl (stereo unspecified),IRF Lucia reporter activity,RAW-Dual [1]; [4],0.773
Oc1cccc(-c2nc(N3CCOCC3)c3oc4ncccc4c3n2)c1,IRF Lucia reporter activity,RAW-Dual [1]; [4],1.42
Nc1ccc(-c2cccc(C(=O)Nc3cnc4nc(N5CCOCC5)oc4c3)n2)cn1 (library stock concentration (final ~1000-fold dilution): 10 mM),IRF Lucia reporter activity,RAW-Dual [2]; [5],0.717
same,IRF Lucia reporter activity,RAW-Dual [2]; agonist: LPS (TLR4) 0.1 ug/mL,1.48
Nc1ccc(C(=O)Nc2cccc(-c3nc(N4CCOCC4)c4oc5ncccc5c4n3)c2)cn1,IRF Lucia reporter activity,RAW-Dual [1]; [4],3.52
Oc1cccc(-c2nc(N3CCOCC3)c3oc4ncccc4c3n2)c1 (library stock concentration (final ~1000-fold dilution): 10 mM),IRF Lucia reporter activity,RAW-Dual [2]; [5],0.381
same,IRF Lucia reporter activity,RAW-Dual [2]; agonist: LPS (TLR4) 0.1 ug/mL,1.94
Nc1ccc(C(=O)Nc2cccc(-c3nc(N4CCOCC4)c4oc5ncccc5c4n3)c2)cn1 (library stock concentration (final ~1000-fold dilution): 10 mM),IRF Lucia reporter activity,RAW-Dual [2]; [5],0.205
same,IRF Lucia reporter activity,RAW-Dual [2]; agonist: LPS (TLR4) 0.1 ug/mL,3.93
O=C(CCCCCCC(=O)N/N=C/c1ccc(N(c2ccccc2)c2ccccc2)cc1)NO (library stock concentration (final ~1000-fold dilution): 10 mM),IRF Lucia reporter activity,RAW-Dual [3]; [5],0.0199
same,IRF Lucia reporter activity,RAW-Dual [3]; agonist: LPS (TLR4) 0.1 ug/mL,0.533
Cc1ccc(Oc2ccnc3cc(-c4cnn(C5CCNCC5)c4)ccc23)cc1 (library stock concentration (final ~1000-fold dilution): 10 mM),IRF Lucia reporter activity,RAW-Dual [3]; [5],0.0554
same,IRF Lucia reporter activity,RAW-Dual [3]; agonist: LPS (TLR4) 0.1 ug/mL,0.134
CCC(C)(Nc1ccnc(-c2c[nH]c3ncccc23)n1)C(=O)NCC(F)(F)F (stereo unspecified) (library stock concentration (final ~1000-fold dilution): 10 mM),IRF Lucia reporter activity,RAW-Dual [2]; [5],0.291
same,IRF Lucia reporter activity,RAW-Dual [2]; agonist: LPS (TLR4) 0.1 ug/mL,0.35
CCC(C)(Nc1ccnc(-c2c[nH]c3ncccc23)n1)C(=O)NCC(F)(F)F (stereo unspecified),IRF Lucia reporter activity,RAW-Dual [1]; [4],0.41
Cc1cc(N2CCN(C3CNC(C(=O)N4CCSC4)C3)CC2)n(-c2ccccc2)n1 (stereo unspecified) (library stock concentration (final ~1000-fold dilution): 10 mM),IRF Lucia reporter activity,RAW-Dual [2]; [5],0.982
same,IRF Lucia reporter activity,RAW-Dual [2]; agonist: LPS (TLR4) 0.1 ug/mL,1.22
Cc1cc(N2CCN(C3CNC(C(=O)N4CCSC4)C3)CC2)n(-c2ccccc2)n1 (stereo unspecified),IRF Lucia reporter activity,RAW-Dual [1]; [4],1.02
Cc1ccc2nc(NCCN)c3ncc(C)n3c2c1 (library stock concentration (final ~1000-fold dilution): 10 mM),IRF Lucia reporter activity,RAW-Dual [2]; [5],2.21
same,IRF Lucia reporter activity,RAW-Dual [2]; agonist: LPS (TLR4) 0.1 ug/mL,3.5
same,IRF Lucia reporter activity,RAW-Dual [3]; agonist: LPS (TLR4) 0.1 ug/mL,0.0229 and 0.0291
CCOc1nc2cccc(C(=O)OCc3oc(=O)oc3C)c2n1Cc1ccc(-c2ccccc2-c2nc(=O)o[nH]2)cc1,IRF Lucia reporter activity,RAW-Dual [1]; [4],1.16
CCOc1nc2cccc(C(=O)OCc3oc(=O)oc3C)c2n1Cc1ccc(-c2ccccc2-c2nc(=O)o[nH]2)cc1 (library stock concentration (final ~1000-fold dilution): 10 mM),IRF Lucia reporter activity,RAW-Dual [2]; [5],1.04
same,IRF Lucia reporter activity,RAW-Dual [2]; agonist: LPS (TLR4) 0.1 ug/mL,1.16
CNS(=O)(=O)CC1CCC(N(C)c2ncnc3[nH]ccc23)CC1.O=C(O)/C=C\C(=O)O (stereo unspecified) (library stock concentration (final ~1000-fold dilution): 10 mM),IRF Lucia reporter activity,RAW-Dual [2]; [5],0.106
same,IRF Lucia reporter activity,RAW-Dual [2]; agonist: LPS (TLR4) 0.1 ug/mL,0.264
CC1CN(CC(=O)Nc2ccc3c(c2)Cc2cccc(-c4cc(=O)cc(N5CCOCC5)o4)c2S3)CC(C)O1 (stereo unspecified) (library stock concentration (final ~1000-fold dilution): 10 mM),IRF Lucia reporter activity,RAW-Dual [2]; [5],0.508
same,IRF Lucia reporter activity,RAW-Dual [2]; agonist: LPS (TLR4) 0.1 ug/mL,6.62
O=c1cc(N2CCOCC2)oc2c(-c3ccc4c(c3)OCCO4)csc12 (library stock concentration (final ~1000-fold dilution): 10 mM),IRF Lucia reporter activity,RAW-Dual [2]; [5],0.12
same,IRF Lucia reporter activity,RAW-Dual [2]; agonist: LPS (TLR4) 0.1 ug/mL,0.269
O=c1cc(-c2cccc3c2Sc2ccccc2S3)oc(N2CCOCC2)c1,IRF Lucia reporter activity,RAW-Dual [1]; [4],6.25
CC1CN(CC(=O)Nc2ccc3c(c2)Cc2cccc(-c4cc(=O)cc(N5CCOCC5)o4)c2S3)CC(C)O1 (stereo unspecified),IRF Lucia reporter activity,RAW-Dual [1]; [4],5.96
O=c1cc(N2CCOCC2)oc2c1ccc1ccccc12 (library stock concentration (final ~1000-fold dilution): 2 mM),IRF Lucia reporter activity,RAW-Dual [2]; [5],0.778
same,IRF Lucia reporter activity,RAW-Dual [2]; agonist: LPS (TLR4) 0.1 ug/mL,1.01
O=c1cc(-c2cccc3c2Sc2ccccc2S3)oc(N2CCOCC2)c1 (library stock concentration (final ~1000-fold dilution): 10 mM),IRF Lucia reporter activity,RAW-Dual [2]; [5],0.647
same,IRF Lucia reporter activity,RAW-Dual [2]; agonist: LPS (TLR4) 0.1 ug/mL,5.22
O=c1cc(N2CCOCC2)oc2c1ccc1ccccc12,IRF Lucia reporter activity,RAW-Dual [1]; library stock concentration (final ~1000-fold dilution): 2 mM,1.15
CC1(c2cc(-c3cncnc3)c(F)cc2F)CCSC(N)=N1 (stereo unspecified) (library stock concentration (final ~1000-fold dilution): 10 mM),IRF Lucia reporter activity,RAW-Dual [2]; [5],0.823
same,IRF Lucia reporter activity,RAW-Dual [2]; agonist: LPS (TLR4) 0.1 ug/mL,0.805
CC1(c2cc(-c3cncnc3)c(F)cc2F)CCSC(N)=N1 (stereo unspecified),IRF Lucia reporter activity,RAW-Dual [1]; [4],0.717
CCC(C)Nc1cc(C(=O)NC2CC3CCC(C2)N3c2ccc(C(=O)C3CC3)cn2)c(C)cc1C(N)=O (stereo unspecified) (library stock concentration (final ~1000-fold dilution): 10 mM),IRF Lucia reporter activity,RAW-Dual [2]; [5],0.482
same,IRF Lucia reporter activity,RAW-Dual [2]; agonist: LPS (TLR4) 0.1 ug/mL,0.924
CCC(C)Nc1cc(C(=O)NC2CC3CCC(C2)N3c2ccc(C(=O)C3CC3)cn2)c(C)cc1C(N)=O (stereo unspecified),IRF Lucia reporter activity,RAW-Dual [1]; [4],0.838

# — the supplement of paper PMC10037445
